# CYP2C19 activ – activators of human cytochrome P450 2C19; 96,000 tested, under 10 active; recombinant CYP2C19, luciferin-H EGE luminescence; stronger effect = higher value; 0 = fully inhibited enzyme, 1 = untreated enzyme; activation factor at 5 µM;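 active means activation factor of at least 2 at 5 µM in the primary screen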;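 further: 0 = wells with 2.5 mM tranylcypromine and 1 = vehicle-only wells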
# Target sequence (P33261 whole entry, looked up): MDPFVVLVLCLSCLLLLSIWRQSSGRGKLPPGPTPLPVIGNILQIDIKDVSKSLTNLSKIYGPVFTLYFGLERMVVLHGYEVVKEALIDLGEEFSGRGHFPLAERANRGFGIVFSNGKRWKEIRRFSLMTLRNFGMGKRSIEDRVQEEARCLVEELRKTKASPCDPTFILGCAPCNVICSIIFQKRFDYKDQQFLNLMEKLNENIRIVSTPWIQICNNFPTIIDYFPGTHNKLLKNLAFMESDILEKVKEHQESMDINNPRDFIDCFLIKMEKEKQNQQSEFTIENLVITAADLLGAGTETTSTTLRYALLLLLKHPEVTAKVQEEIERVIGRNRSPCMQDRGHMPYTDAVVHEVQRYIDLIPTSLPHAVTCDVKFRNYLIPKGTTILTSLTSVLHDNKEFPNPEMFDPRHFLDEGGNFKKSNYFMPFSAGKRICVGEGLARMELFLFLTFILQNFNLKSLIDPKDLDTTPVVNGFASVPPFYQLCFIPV
# Measles CPE – protection of cells from measles virus; Measles virus-infected cells, CPE protection, absorbance; protection (pct of control), % at 4 µM; actives 1.5% (n = 140,000); in the data active means protection mostly above about 24%, no sharp cut-off; inactive means mostly below about 26%
# CYP2C19 inh – blocks human cytochrome P450 2C19; CYP2C19 Supersomes, luciferin-H EGE luminescence, 30 min; inhibition, % at 5 µM; actives 21% (n = 96,000); AID 778;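 active means CYP2C19 inhibition above a set limit at 5 µM in the primary screen, cut at about 50% in these data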;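 further: plate controls were negative control wells for no effect and 2.5 mM tranylcypromine positive control for full effect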
# CYP2C9 inh – human CYP2C9 inhibition; CYP2C9 Supersomes, luciferin-H conversion, luminescence; inhibition, % at 5 µM; actives 20% (n = 96,000); AID 777;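 active means blocking of liver enzyme CYP2C9 beyond about 50% at 5 µM, limit read from the data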
# CYP2C9 act – CYP2C9 (human) activation. P11712. recombinant CYP2C9, luciferin-H conversion, luminescence; stronger effect = higher value; factor 1 = untreated enzyme, 0 = blocked. activation factor at 5 µM. actives 1.4% (n = 96,000). AID 1024;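 active means activation factor of 2 or more for CYP2C9 at a 5 µM dose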;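 further: 0 = sulfaphenazole-blocked wells and 1 = vehicle-only wells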
# The depositor's hits bear a star; nt = no result shown. This is a sample that favours compounds with a hit; in the whole collection about 22% have one here.
SMILES,CYP2C19 activ,Measles CPE,CYP2C19 inh,CYP2C9 inh,CYP2C9 act
CC(C)CCOCC(O)CCC(=O)NNC(=S)Nc1ccccc1 (stereo unspecified),nt,8.0,nt,nt,nt
CCCCCCC1CC(CSC(=N)N)OC1=O (stereo unspecified),0.2,17.0,79.3*,2.8,1
COc1ccc(CCn2c(N3CCN(Cc4ccccc4)CC3)nc3c2c(=O)[nH]c(=O)n3C)cc1,0.4,5.6,62.1*,42.6,0.6
CN(CC(=O)NCCN1CCCCCC1)S(=O)(=O)c1cccc2nsnc12,1,7.3,1.5,3.2,1
Cc1ccc2[nH]c(=O)c(CN(CCCO)S(=O)(=O)c3c(C)ccc4nsnc34)cc2c1,1,7.7,2.9,65.1*,0.3
O=C(Nc1ccccc1N1CCN(C(=O)c2ccc(Cl)cc2)CC1)c1cc2ccccc2o1,0.2,7.4,75.1*,91.8*,0.1
COc1cc(CO)cc(-c2cc(CO)cc(OC)c2OC)c1OC,0.9,18.7,10.9,3.7,1
CC1CC/C(=C\c2ccc3c(c2)OCO3)C(=O)/C1=C/c1ccc2c(c1)OCO2 (stereo unspecified),0.6,7.6,44.3,33.3,0.7
O=C(CC(Nc1ccccc1Cl)C(=O)OCC(=O)c1cccs1)c1ccccc1 (stereo unspecified),0.3,5.9,65.4*,61.9*,0.4
Cc1cn(Cc2ccccc2)c(=O)[nH]c1=O,0.9,12.2,12.5,9.0,0.9
COc1ccc(C(=O)CSc2cc(C)nc(SCC(=O)c3ccc(C)cc3)n2)cc1,nt,28.7,nt,nt,nt
Cn1c(=O)cc(OCC(=O)NC2CCCCC2)c2ccccc21,0.4,7.1,62.3*,1.6,1
CC(Sc1nc2cc([N+](=O)[O-])ccc2n1-c1ccc(F)cc1)C(=O)NCc1ccc2c(c1)OCO2 (stereo unspecified),nt,9.4,nt,nt,nt
CC(=O)N1CCC2(CC1)C(C#N)=C(N)Oc1n[nH]c(C)c12,1.1,17.1,-10.5,-20.6,1.2
CCOC(=O)c1c(/N=C/C2=C(O)CC(C)(C)CC2=O)sc(C)c1C,nt,52.0*,nt,nt,nt
CC1Cc2ccccc2N1C(=O)CSc1nnc2sc3ccccc3n12 (stereo unspecified),0,1.4,99.9*,66.7*,0.3
CC(C)[C@H](NC(=O)NCc1ccc(Cl)cc1)C(=O)O,1.1,5.2,-8.0,-7.2,1.1
CCOC(=O)CCc1c(C)nc(SCCN2CCCC2)c(C#N)c1C,0.7,4.7,30.4,36.4,0.6
COc1ccc(/C(N)=N/OC(=O)Cc2ccc(OC)c(OC)c2)cc1,0.8,15.2,16.1,64.9*,0.4
C=CCn1c(=O)c2ccccc2n2c(SCc3nnc(-c4ccccc4Br)o3)nnc12,0.3,14.8,65.7*,64.5*,0.4
CCCCOc1ccc(S(=O)(=O)Nc2cccnc2)cc1,0.4,17.0,60.7*,88.7*,0.1
CCn1c(SCC(=O)c2ccc(F)cc2)nnc1-c1ccoc1C,0.6,6.9,37.5,30.6,0.7
COc1ccc(S(=O)(=O)N2CCN(C(=O)COc3ccc4c(C)cc(=O)oc4c3)CC2)cc1,0.8,24.2,19.0,9.5,0.9
O=C(N1CCN(c2ccccn2)CC1)N1c2ccccc2Sc2ccccc21,0.1,11.2,89.9*,88.3*,0.1
CC(c1ccccc1)N1CCn2c(nc3cc(NC(=O)NC4CCCCC4)ccc32)C1 (stereo unspecified),0.9,9.4,12.0,30.7,0.7
SMILES,CYP2C19 activ,Measles CPE,CYP2C19 inh,CYP2C9 inh,CYP2C9 act
Cc1cc(NCCCN2CCOCC2)n2ncc(-c3ccccc3)c2n1,0.6,16.3,41.0,87.7*,0.1
CCn1nccc1C(=O)Nc1cc(Cl)ccc1Cl,1,7.2,2.6,-10.4,1.1
COCCn1nnnc1C(c1cccc(C#N)c1)N1CCCCCC1 (stereo unspecified),0.3,5.0,68.5*,40.8,0.6
O=C1c2ccccc2C(=O)N1CC(O)CN1CCOCC1 (stereo unspecified),nt,4.1,nt,nt,nt
CC(C(=O)O)N1C(=O)CSc2ncccc21 (stereo unspecified),1,8.7,-4.1,-2.8,1
COc1ccc(S(=O)(=O)N(CC(=O)NCC2CCCO2)c2ccccc2)cc1OC (stereo unspecified),0.7,4.4,32.9,29.2,0.7
CC(/C=N/n1c(-c2cc(C)[nH]n2)n[nH]c1=S)=C\c1ccccc1,nt,21.2,nt,nt,nt
CC(c1ccccc1)N1CCn2c(nc3cc(NC(=O)c4cccs4)ccc32)C1 (stereo unspecified),0.6,2.1,36.0,83.6*,0.2

# Assay outcomes as filed in PubChem.
